Data reported in PubChem BioAssay (Tox21).
Results filed as inconclusive are left out. The source made the active and inactive calls. Unless noted, calls come from the whole dose curve; as a rule, active = well fitted curve in the direction sought with a large enough effect in the repeat runs; inconclusive = weak or mixed curves; inactive = no such curve, though single readings can be large; an effect the other way counts as inactive or inconclusive.

Key:
[1] = qHTS assay to identify small molecule agonists of the peroxisome proliferator-activated receptor delta (PPARd) signaling pathway - cell viability counter screen (AID 743211); note: nearly all actives have a fitted effect of over 55% in size
In short: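 Following 5 h plating at 37 C and 5% CO2, PPARd UAS-bla HEK293H cells took up test compounds for 17 h. Viability was quantified by luminescence 30 min after CellTiter-Glo addition at room temperature.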

[2] = target: Peroxisome proliferator-activated receptor delta (Homo sapiens) (UniProt Q03181); assay: qHTS assay to identify small molecule agonists of the peroxisome proliferator-activated receptor delta (PPARd) signaling pathway (AID 743212; calls by dose curve)
Sequence of Peroxisome proliferator-activated receptor delta (Homo sapiens) (Q03181 whole entry, looked up): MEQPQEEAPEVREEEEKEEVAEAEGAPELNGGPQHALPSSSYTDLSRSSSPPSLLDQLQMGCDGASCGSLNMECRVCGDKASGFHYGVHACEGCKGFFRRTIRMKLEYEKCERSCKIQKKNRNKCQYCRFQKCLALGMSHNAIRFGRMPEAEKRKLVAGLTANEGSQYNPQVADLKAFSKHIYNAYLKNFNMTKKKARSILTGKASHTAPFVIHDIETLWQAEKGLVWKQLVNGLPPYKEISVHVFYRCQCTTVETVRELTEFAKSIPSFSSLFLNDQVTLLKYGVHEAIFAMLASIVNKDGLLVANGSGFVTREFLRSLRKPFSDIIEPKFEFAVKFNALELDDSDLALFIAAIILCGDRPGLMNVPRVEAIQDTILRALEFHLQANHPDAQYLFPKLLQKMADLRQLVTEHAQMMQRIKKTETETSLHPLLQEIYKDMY
In short: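 GeneBLAzer UAS-bla HEK293H cells carrying a PPARδ construct were exposed to compounds at 37 °C. Beta-lactamase activity was read by FRET fluorescence after 2 h at room temperature with LiveBLAzer B/G substrate.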

[3] = qHTS assay to identify small molecule antagonists of the peroxisome proliferator-activated receptor delta (PPARd) signaling pathway - cell viability counter screen (AID 743213); note: nearly all actives have a fitted effect of over 50% in size
In short: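 Same-well viability: cells pre-incubated 5 h, dosed with compound plus 300 nM L165041, kept 17 h at 37 C, FRET substrate 2 h RT, then CellTiter-Glo 30 min RT and luminescence.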

[4] = target: Peroxisome proliferator-activated receptor delta (Homo sapiens) (UniProt Q03181); assay: qHTS assay to identify small molecule antagonists of the peroxisome proliferator-activated receptor delta (PPARd) signaling pathway (AID 743215; active = well fitted inhibition curve with a large enough effect in the signal ratio in the repeat runs, not every such curve was filed as active; the % refers to the signal ratio;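 note: cells stimulated with agonist L165041 at 300 nM final during compound exposure; series mostly up to about 62 µM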)
In short: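 Inhibition of L165041-driven (300 nM final) PPARd signaling is scored in HEK293H UAS-bla cells. Exposure lasts 17 h at 37 C; beta-lactamase activity is then read by FRET substrate fluorescence after 2 h at room temperature.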

[5] = target: Bile acid receptor (Homo sapiens) (UniProt Q96RI1); assay: qHTS assay to identify small molecule antagonists of the farnesoid-X-receptor (FXR) signaling pathway (AID 743217; active = well fitted inhibition curve with a large enough effect in the signal ratio in the repeat runs, not every such curve was filed as active; the % refers to the signal ratio)
Sequence of Bile acid receptor (Homo sapiens) (Q96RI1 whole entry, looked up): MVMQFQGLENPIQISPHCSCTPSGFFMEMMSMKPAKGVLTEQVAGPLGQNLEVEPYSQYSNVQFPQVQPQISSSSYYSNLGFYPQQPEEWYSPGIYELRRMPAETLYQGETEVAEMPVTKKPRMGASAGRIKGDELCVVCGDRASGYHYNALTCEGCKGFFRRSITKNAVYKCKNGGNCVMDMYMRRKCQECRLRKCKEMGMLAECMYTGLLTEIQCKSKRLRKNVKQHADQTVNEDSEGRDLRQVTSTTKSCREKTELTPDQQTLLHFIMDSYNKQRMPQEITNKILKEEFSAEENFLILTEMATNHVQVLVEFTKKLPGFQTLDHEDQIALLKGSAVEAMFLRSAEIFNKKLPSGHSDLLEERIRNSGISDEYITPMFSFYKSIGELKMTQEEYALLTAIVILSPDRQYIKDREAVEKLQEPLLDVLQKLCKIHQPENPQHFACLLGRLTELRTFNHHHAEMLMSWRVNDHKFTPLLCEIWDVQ
In short: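 Antagonist mode against 50 uM (final) chenodeoxycholic acid stimulation in FXR-bla HEK 293T cells, 16 h at 37 °C. Inhibition detected as reduced beta-lactamase activity via LiveBLAzer B/G FRET fluorescence after 2 h at room temperature.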

[6] = qHTS assay to identify small molecule agonists of the farnesoid-X-receptor (FXR) signaling pathway - cell viability counter screen (AID 743218); note: nearly all actives have a fitted effect of over 45% in size
In short: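 Cytotoxicity counter-screen run in parallel, same wells: FXR-UAS-bla HEK 293T cells dosed 16 h at 37 C, viability read by CellTiter-Glo luminescence after 30 min at room temperature.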

[7] = target: Bile acid receptor (Homo sapiens) (UniProt Q96RI1); assay: qHTS assay to identify small molecule agonists of the farnesoid-X-receptor (FXR) signaling pathway (AID 743220; active = well fitted activation curve with a large enough effect in the signal ratio in the repeat runs, not every such curve was filed as active; the % refers to the signal ratio)
In short: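 Beta-lactamase reporter under UAS control in GeneBLAzer FXR HEK 293T cells (5000/well) measured with LiveBLAzer FRET substrate after 2 h at room temperature. Compound exposure lasted 16 h at 37C.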

[8] = qHTS assay to identify small molecule antagonists of the farnesoid-X-receptor (FXR) signaling pathway - cell viability counter screen (AID 743221; active = well fitted cell-killing curve with a large enough effect in the repeat runs, not every such curve was filed as active; note: nearly all actives have a fitted effect of over 50% in size)
In short: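 Compound effects on cell number were measured as CellTiter-Glo luminescence in HEK 293T cells expressing FXR-UAS-bla, after 16 h at 37 C with 50 uM CDCA (final).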

[9] = target: Vitamin D3 receptor (Homo sapiens) (UniProt P11473); assay: qHTS assay to identify small molecule antagonists of the vitamin D receptor (VDR) signaling pathway (AID 743223; active = well fitted inhibition curve with a large enough effect in the signal ratio in the repeat runs, not every such curve was filed as active; the % refers to the signal ratio)
Sequence of Vitamin D3 receptor (Homo sapiens) (P11473 whole entry, looked up): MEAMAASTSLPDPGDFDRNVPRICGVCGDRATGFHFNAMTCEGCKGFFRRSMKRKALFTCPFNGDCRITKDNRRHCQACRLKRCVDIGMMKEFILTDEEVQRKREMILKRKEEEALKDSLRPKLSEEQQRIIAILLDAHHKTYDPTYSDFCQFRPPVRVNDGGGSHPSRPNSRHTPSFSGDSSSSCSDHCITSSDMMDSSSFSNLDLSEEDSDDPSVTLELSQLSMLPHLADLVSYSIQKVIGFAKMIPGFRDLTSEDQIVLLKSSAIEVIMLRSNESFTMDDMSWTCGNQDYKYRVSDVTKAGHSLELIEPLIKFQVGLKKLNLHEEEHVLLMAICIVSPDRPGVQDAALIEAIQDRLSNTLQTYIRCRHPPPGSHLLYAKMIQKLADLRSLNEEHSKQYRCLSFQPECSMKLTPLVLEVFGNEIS
In short: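 Beta-lactamase activity in VDR-bla cells is measured by FRET substrate fluorescence (2 h, room temperature) after cells spend 16 h at 37C with test compound and 3 nM final 1alpha,25-dihydroxyvitamin D3.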

[10] = target: Vitamin D3 receptor (Homo sapiens) (UniProt P11473); assay: qHTS assay to identify small molecule agonists of the vitamin D receptor (VDR) signaling pathway (AID 743222; calls by dose curve)
In short: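 Quantitative HTS agonist-mode screen: compounds in DMSO were pin-transferred onto VDR-bla cells and incubated 16 h at 37C, 5% CO2. Reporter activity was detected with LiveBLAzer B/G FRET substrate after 2 h at room temperature.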
% is set by controls: 0 for no effect and ±100 for the full control effect.

COC1=CC(=O)O[C@@H](/C=C/c2ccccc2)C1
inactive: Potency [1] | outcome [2] | Potency [3] | Potency [4] | outcome [5] | Potency [6] | outcome [7] | Potency [8] | outcome [9]

COC(=O)[C@@H](N)CCCN/C(N)=N/[N+](=O)[O-]
inactive: Potency [1] | outcome [2] | Potency [3] | Potency [4] | outcome [5] | outcome [7] | Potency [8]

CC(C)(N)Cc1ccccc1Cl
inactive: Potency [1] | outcome [2] | Potency [3] | Potency [4] | outcome [5] | Potency [6] | outcome [7] | Potency [8] | outcome [9]

C#CC(C)(C)O
inactive: Potency [1] | outcome [2] | Potency [3] | Potency [4] | outcome [5] | Potency [6] | outcome [7] | Potency [8] | outcome [9]

O=c1[nH]c2ccccc2o1
inactive: Potency [1] | outcome [2] | Potency [3] | Potency [4] | Potency [6] | Potency [8] | outcome [10]

COC(=O)c1ccccc1CS(=O)(=O)NC(=O)Nc1nc(OC)cc(OC)n1
inactive: Potency [1] | outcome [2] | Potency [3] | Potency [4] | outcome [5] | Potency [6] | outcome [7] | Potency [8] | outcome [9]

CCOC1Oc2ccc(OS(C)(=O)=O)cc2C1(C)C (stereo unspecified)
inactive: Potency [1] | outcome [2] | Potency [3] | Potency [4] | Potency [6] | Potency [8] | outcome [10]

N#CN=C1SCCN1Cc1ccc(Cl)nc1
inactive: Potency [1] | outcome [2] | Potency [3] | Potency [4] | Potency [6] | Potency [8]

CC(O)CCl (stereo unspecified)
inactive: Potency [1] | outcome [2] | Potency [3] | Potency [4] | outcome [5] | outcome [7] | Potency [8]

Clc1cc2c(cc1Cl)Oc1cc(Cl)c(Cl)cc1O2
inactive: activity change, negative = cytotoxicity [1] -2.8% [at 0.275 µM] | activation [2] 7.23% [at 0.275 µM] | viability change, negative = cytotoxic [3] -3.41% [at 0.278 µM] | ratio activity, negative = inhibition [4] -14.9% [at 0.278 µM] | activity change, negative = inhibition [5] -0.544% [at 0.275 µM] | viability change, negative = cytotoxic [6] -3.37% [at 0.275 µM] | activity change, negative = cytotoxicity [8] -5.6% [at 0.275 µM] | activation [10] 3.98% [at 0.275 µM] | activity change, negative = inhibition [9] -1.31% [at 0.281 µM]

CC(=O)CN(CC(C)=O)N=O
inactive: Potency [1] | outcome [2] | Potency [3] | Potency [4] | Potency [6] | Potency [8]

CCc1ccc(C2CCNCC2)cc1
inactive: Potency [1] | outcome [2] | Potency [3] | Potency [4] | Potency [6] | Potency [8]

CN1C(=O)COc2c(C(=O)NC3CN4CCC3CC4)cc(Cl)cc21 (stereo unspecified)
inactive: Potency [1] | outcome [2] | Potency [3] | Potency [4] | Potency [6] | Potency [8] | outcome [10] | outcome [9]

CS(=O)(=O)c1ccc(C(=O)C2C(=O)CCCC2=O)c(Cl)c1COCC(F)(F)F
inactive: Potency [1] | outcome [2] | Potency [3] | Potency [4] | Potency [6] | Potency [8] | outcome [10] | outcome [9]

[O-][Br+2]([O-])O
inactive: Potency [1] | outcome [2] | Potency [3] | Potency [4] | Potency [6] | Potency [8] | outcome [10] | outcome [9]

c1ccc2c(c1)CCNC2
inactive: Potency [1] | outcome [2] | Potency [3] | Potency [4] | Potency [6] | Potency [8] | outcome [10] | outcome [9]

CCCCCCC(=O)CCCCCC/C=C/C[C@@H](O)[C@H](O)[C@@](N)(CO)C(=O)O
inactive: Potency [1] | outcome [2] | Potency [3] | Potency [4] | Potency [8] | outcome [10] | outcome [9]

CCOC(=O)N(C)N=O
inactive: Potency [1] | outcome [2] | Potency [3] | Potency [4] | Potency [6] | Potency [8] | outcome [10] | outcome [9]

CCCCCCCCSC(=O)Oc1cc(Cl)nnc1-c1ccccc1
inactive: Potency [1] | outcome [2] | Potency [3] | Potency [4] | Potency [6] | Potency [8] | outcome [10] | outcome [9]

CC(C)C(C)(N)C#N (stereo unspecified)
inactive: Potency [1] | outcome [2] | Potency [3] | outcome [5] | Potency [6] | outcome [7] | Potency [8]

ClCCN1CCCC1
inactive: Potency [1] | outcome [2] | Potency [3] | Potency [4] | Potency [6] | Potency [8] | outcome [9]

CCOC(=O)Nc1cccc(OC(=O)Nc2ccccc2)c1
inactive: Potency [1] | outcome [2] | Potency [3] | Potency [4] | Potency [6] | Potency [8] | outcome [9]

CCOP(=O)(CN(CCO)CCO)OCC
inactive: Potency [1] | outcome [2] | Potency [3] | Potency [4] | Potency [6] | Potency [8] | outcome [10] | outcome [9]

c1cncc([C@@H]2CCCCN2)c1
inactive: Potency [1] | outcome [2] | Potency [3] | Potency [4] | Potency [6] | Potency [8] | outcome [10] | outcome [9]

O=C(Cl)C(Cl)Cl
inactive: Potency [1] | outcome [2] | Potency [3] | Potency [4] | Potency [6] | Potency [8] | outcome [10] | outcome [9]

ClCC1CO1 (stereo unspecified)
inactive: Potency [1] | outcome [2] | Potency [3] | Potency [4] | Potency [6] | Potency [8] | outcome [10] | outcome [9]

CCC1(c2ccccc2)C(=O)N(COC)C(=O)N(COC)C1=O
inactive: Potency [1] | outcome [2] | Potency [3] | Potency [4] | Potency [6] | Potency [8] | outcome [10] | outcome [9]

COc1cccc(C=O)c1
inactive: Potency [1] | outcome [2] | Potency [3] | Potency [6] | Potency [8] | outcome [10]

CCC1(c2ccccc2)CCC(=O)NC1=O (stereo unspecified)
inactive: Potency [1] | outcome [2] | Potency [3] | Potency [4] | Potency [6] | Potency [8] | outcome [10] | outcome [9]
